“And” between values parts separate entries of the source, which are not always exact repeats. Identical values can stand only once. Results filed as inconclusive are left out. Some structures have more than one record in an assay (separate samples or runs), and their calls can disagree. The source made the active and inactive calls. Unless noted, the call rests on the fitted dose curve.
What was measured:
[1] = Nuclear factor erythroid 2-related factor 2/antioxidant responsive element (Nrf2/ARE) small molecule agonists: qHTS cell viability counter screen in human keratinocytes (AID 1919968; active means well fitted curve in the direction sought with a large enough effect in the repeat runs; an effect the other way counts as inactive or inconclusive; further: nearly all actives have a fitted effect of over 55% in size; further: potency means the concentration at half of the fitted maximal effect)
Outline: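 Cytotoxicity was multiplexed with the Nrf2/ARE luciferase assay in the same wells. Stably transfected HaCaT keratinocytes were treated with test compounds for 23 h at 37 C. Cell viability was then measured by CellTiter-Fluor fluorescence.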

[2] = Nuclear factor erythroid 2-related factor 2/antioxidant responsive element (Nrf2/ARE) small molecule agonists: luciferase reporter gene qHTS assay in human keratinocytes (AID 1919969); further: nearly all actives have a fitted effect of over 35% in size; further: potency means the concentration at half of the fitted maximal effect
[3] = target: Gonadotropin-releasing hormone receptor (Homo sapiens) (UniProt P30968); assay: Human gonadotropin-releasing hormone receptor (GnRHR) small molecule agonists, calcium flux assay in GnRHR-HEK293 cells (AID 1920063); further: nearly all actives have a fitted effect of over 35% in size; further: potency means the concentration at half of the fitted maximal effect
Sequence of Gonadotropin-releasing hormone receptor (Homo sapiens) (P30968 whole entry, looked up): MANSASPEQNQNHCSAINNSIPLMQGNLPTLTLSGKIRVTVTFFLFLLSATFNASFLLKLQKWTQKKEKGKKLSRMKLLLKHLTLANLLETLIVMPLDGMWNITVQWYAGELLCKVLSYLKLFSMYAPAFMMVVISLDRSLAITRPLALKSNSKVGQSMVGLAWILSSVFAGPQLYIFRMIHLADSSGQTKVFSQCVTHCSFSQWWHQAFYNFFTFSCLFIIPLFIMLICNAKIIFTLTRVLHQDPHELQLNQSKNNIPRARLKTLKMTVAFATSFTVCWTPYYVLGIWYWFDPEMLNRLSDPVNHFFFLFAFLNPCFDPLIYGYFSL
Outline: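 Agonist activity was measured as intracellular calcium flux in HEK293 cells engineered to stably express human GnRHR. After dye loading for 1 hour at 37 C, compounds in DMSO were added and fluorescence was followed for 3 minutes.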

[4] = target: KiSS-1 receptor (Homo sapiens) (UniProt Q969F8); assay: Human kisspeptin (KISS1R) small molecule agonists, calcium flux assay in KISS1R-HEK293 cells (AID 1920064; active means well fitted curve in the direction sought with a large enough effect in the repeat runs; an effect the other way counts as inactive or inconclusive)
Sequence of KiSS-1 receptor (Homo sapiens) (Q969F8 whole entry, looked up): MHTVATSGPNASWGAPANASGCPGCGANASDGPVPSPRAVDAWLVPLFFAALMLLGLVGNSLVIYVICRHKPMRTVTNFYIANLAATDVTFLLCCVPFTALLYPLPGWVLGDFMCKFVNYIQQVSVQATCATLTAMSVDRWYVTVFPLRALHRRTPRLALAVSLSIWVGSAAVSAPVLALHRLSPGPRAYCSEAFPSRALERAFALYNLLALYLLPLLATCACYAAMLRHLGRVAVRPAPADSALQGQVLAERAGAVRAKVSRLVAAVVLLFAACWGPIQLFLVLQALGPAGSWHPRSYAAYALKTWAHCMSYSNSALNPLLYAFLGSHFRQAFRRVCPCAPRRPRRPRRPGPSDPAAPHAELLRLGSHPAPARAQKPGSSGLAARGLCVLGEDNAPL
Outline: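 Agonist activity is monitored as intracellular calcium rise in engineered HEK293 cells carrying human KISS1R. Cells are dye-loaded for 1 h at 37 C before compound addition, and fluorescence is recorded for 3 min.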

[5] = G protein-coupled receptor (GPCR) small molecule agonists, calcium flux assay: HEK293 wild type cell line counter screen (AID 1920065)
Outline: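 Seed cells, incubate 18 h (37 C, 5% CO2); add calcium dye, 1 h at 37 C; pin-transfer compounds, ATP control or DMSO; read fluorescence 480/540 nm each second for 3 min.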

[6] = p53 small molecule agonists, cell-based qHTS assay with human liver microsomes: qHTS cell viability counter screen (AID 1963579); further: nearly all actives have a fitted effect of over 45% in size; further: potency means the concentration at half of the fitted maximal effect
Outline: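 After the 460/530 nm beta-lactamase read, CellTiter-Glo was added to the same wells and luminescence measured after 30 min at room temperature, giving viability of p53RE-bla cells treated 16 h with compounds plus microsomes and NADPH.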

[7] = p53 small molecule agonists, cell-based qHTS assay with rat liver microsomes: qHTS cell viability counter screen (AID 1963580); further: nearly all actives have a fitted effect of over 45% in size
Outline: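 Rat liver microsome (0.5 mg/mL final) and NADPH (0.5 mg/mL final) co-incubation with compounds for 16 h at 37 C on HCT-116 p53RE-bla cells; cytotoxicity taken from intracellular ATP luminescence.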

[8] = p53 small molecule agonists, cell-based qHTS assay: qHTS cell viability counter screen (AID 1963581); further: nearly all actives have a fitted effect of over 45% in size
Outline: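 Viability was counter-screened in parallel with the p53 agonist reporter by measuring intracellular ATP luminescence in the same HCT-116 p53RE-bla wells after 16 h compound treatment at 37 C.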

[9] = target: 5-hydroxytryptamine receptor 2A (Homo sapiens) (UniProt P28223); assay: 5-hydroxytryptamine receptor 2A (HTR2A) small molecule antagonists, cell-based qHTS assay (AID 1963586); further: nearly all actives have a fitted effect of over 45% in size; further: potency means the concentration at half of the fitted maximal effect
Sequence of 5-hydroxytryptamine receptor 2A (Homo sapiens) (P28223 whole entry, looked up): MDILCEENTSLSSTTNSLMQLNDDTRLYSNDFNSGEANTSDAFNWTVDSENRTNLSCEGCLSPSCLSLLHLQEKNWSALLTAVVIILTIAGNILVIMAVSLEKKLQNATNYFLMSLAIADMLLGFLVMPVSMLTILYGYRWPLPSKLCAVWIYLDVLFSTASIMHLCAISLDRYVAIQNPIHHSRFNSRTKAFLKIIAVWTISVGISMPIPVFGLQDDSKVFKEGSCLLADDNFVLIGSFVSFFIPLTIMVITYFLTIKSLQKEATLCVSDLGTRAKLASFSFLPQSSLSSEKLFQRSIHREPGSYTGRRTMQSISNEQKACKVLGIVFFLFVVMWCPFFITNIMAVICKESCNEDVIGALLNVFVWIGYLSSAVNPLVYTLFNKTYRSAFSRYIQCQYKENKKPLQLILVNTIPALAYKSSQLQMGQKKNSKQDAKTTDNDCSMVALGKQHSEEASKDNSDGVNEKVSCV
Outline: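 CHO cells stably expressing human HTR2A were plated for 18 h at 37 C, then loaded with calcium dye for 1 h. Compounds were preincubated 5 min at room temperature before DOI (4 nM solution) was added. Kinetic fluorescence was read for 3 min.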

[10] = target: 5-hydroxytryptamine receptor 2A (Homo sapiens) (UniProt P28223); assay: 5-hydroxytryptamine receptor 2A (HTR2A) small molecule agonists, cell-based qHTS assay (AID 1963587); further: nearly all actives have a fitted effect of over 30% in size; further: potency means the concentration at half of the fitted maximal effect
Outline: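 Kinetic calcium-flux fluorescence (2 min, 1 sec intervals) after compound addition in agonist mode. HTR2A-CHO cells were cultured 18 h, then dye-loaded 1 h at 37 C.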

[11] = target: Muscarinic acetylcholine receptor M1 (Homo sapiens) (UniProt P11229); assay: Cholinergic receptor muscarinic 1 (CHRM1) small molecule antagonists, cell-based qHTS assay (AID 1963588); further: nearly all actives have a fitted effect of over 40% in size; further: potency means the concentration at half of the fitted maximal effect
Sequence of Muscarinic acetylcholine receptor M1 (Homo sapiens) (P11229 whole entry, looked up): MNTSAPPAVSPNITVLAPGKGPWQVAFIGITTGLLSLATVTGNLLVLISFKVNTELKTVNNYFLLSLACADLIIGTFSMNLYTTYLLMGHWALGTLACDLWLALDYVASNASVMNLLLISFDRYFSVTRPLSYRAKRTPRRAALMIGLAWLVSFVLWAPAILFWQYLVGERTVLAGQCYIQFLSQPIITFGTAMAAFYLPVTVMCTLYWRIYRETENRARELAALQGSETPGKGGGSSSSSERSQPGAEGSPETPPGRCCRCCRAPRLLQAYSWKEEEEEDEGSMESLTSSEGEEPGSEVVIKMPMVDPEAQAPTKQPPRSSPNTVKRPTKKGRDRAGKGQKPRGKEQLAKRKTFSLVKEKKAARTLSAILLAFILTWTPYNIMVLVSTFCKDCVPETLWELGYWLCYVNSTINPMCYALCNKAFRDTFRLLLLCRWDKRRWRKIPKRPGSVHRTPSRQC
Outline: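 Compounds were tested at 15 concentrations in three independent runs. Dye-loaded CHRM1-CHO cells were exposed 5 min at room temperature before stimulation by acetylcholine added at 50nM. Intracellular calcium was read kinetically on FDSS for 3 min.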

[12] = target: Muscarinic acetylcholine receptor M1 (Homo sapiens) (UniProt P11229); assay: Cholinergic receptor muscarinic 1 (CHRM1) small molecule agonists, cell-based qHTS assay (AID 1963589); further: nearly all actives have a fitted effect of over 35% in size
Outline: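 Cells were plated and incubated 18 h at 37 C/5% CO2, loaded with calcium dye for 1 h at 37 C, then treated with compounds in DMSO. Fluorescence was recorded kinetically at 1 sec intervals.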

[13] = cAMP Responsive Elements (CRE) small molecule agonists, cell-based qHTS assay (AID 1963590)
Outline: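 Cells carrying a CRE-driven beta-lactamase reporter (HEK 293T) are seeded, incubated overnight (18 h), and treated with test compounds for 3 h at 37 C; reporter activity is then detected with a FRET substrate after 2 h at room temperature.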

[14] = cAMP Responsive Elements (CRE) small molecule antagonists, cell-based qHTS assay (AID 1963591; active means well fitted inhibition curve with a large enough effect in the signal ratio in the repeat runs, not every such curve was filed as active; the % refers to the signal ratio)
Outline: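 Cells (CRE-bla HEK 293T, DMEM with 10% dialyzed FBS and 25 mM HEPES) are seeded and incubated 18 h. Compounds are added with NKH477 agonist at 0.25 uM final for 3 h, then FRET substrate for 2 h.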

[15] = target: Beta-2 adrenergic receptor (Homo sapiens) (UniProt P07550); assay: Adrenergic beta2 receptor (ADRB2) small molecule antagonists, cell-based qHTS assay (AID 1963592); further: series mostly up to about 92 µM; nearly all actives have a fitted effect of over 50% in size
Sequence of Beta-2 adrenergic receptor (Homo sapiens) (P07550 whole entry, looked up): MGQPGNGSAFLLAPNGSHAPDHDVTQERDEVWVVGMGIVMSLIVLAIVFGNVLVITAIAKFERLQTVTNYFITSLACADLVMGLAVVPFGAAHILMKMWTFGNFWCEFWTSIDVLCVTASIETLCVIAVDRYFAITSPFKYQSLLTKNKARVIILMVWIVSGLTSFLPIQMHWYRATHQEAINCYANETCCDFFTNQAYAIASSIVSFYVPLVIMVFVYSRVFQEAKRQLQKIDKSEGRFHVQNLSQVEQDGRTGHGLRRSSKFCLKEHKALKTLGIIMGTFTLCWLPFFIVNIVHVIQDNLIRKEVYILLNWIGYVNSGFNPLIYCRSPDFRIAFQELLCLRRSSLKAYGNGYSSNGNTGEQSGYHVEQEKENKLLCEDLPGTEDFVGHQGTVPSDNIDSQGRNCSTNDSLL
Outline: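 Assay format: CHO-ADRB2 cells, 18-20hr seeding at 37C/5% CO2, then compound plus 1nM isoproterenol agonist mix for 0.5hr RT. Homogeneous time-resolved fluorescence cAMP detection after 1hr, expressed as 665/615 nm ratio.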

[16] = target: Beta-2 adrenergic receptor (Homo sapiens) (UniProt P07550); assay: Adrenergic beta2 receptor (ADRB2) small molecule agonists, cell-based qHTS assay (AID 1963593);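 further: CHO cells stably overexpressing human ADRB2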
Outline: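 CHO cells stably over-expressing ADRB2 were plated overnight at 37C, then dosed with compounds plus a stimulation mix containing 100uM IBMX and 25uM Ro-20-1724 for 0.5hr at room temperature. cAMP was measured by HTRF competition, 1hr.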

[17] = target: D(2) dopamine receptor (Homo sapiens) (UniProt P14416); assay: Dopamine D2 receptor (DRD2) small molecule agonists, cell-based qHTS assay (AID 1963594); further: nearly all actives have a fitted effect of over 35% in size
Sequence of D(2) dopamine receptor (Homo sapiens) (P14416 whole entry, looked up): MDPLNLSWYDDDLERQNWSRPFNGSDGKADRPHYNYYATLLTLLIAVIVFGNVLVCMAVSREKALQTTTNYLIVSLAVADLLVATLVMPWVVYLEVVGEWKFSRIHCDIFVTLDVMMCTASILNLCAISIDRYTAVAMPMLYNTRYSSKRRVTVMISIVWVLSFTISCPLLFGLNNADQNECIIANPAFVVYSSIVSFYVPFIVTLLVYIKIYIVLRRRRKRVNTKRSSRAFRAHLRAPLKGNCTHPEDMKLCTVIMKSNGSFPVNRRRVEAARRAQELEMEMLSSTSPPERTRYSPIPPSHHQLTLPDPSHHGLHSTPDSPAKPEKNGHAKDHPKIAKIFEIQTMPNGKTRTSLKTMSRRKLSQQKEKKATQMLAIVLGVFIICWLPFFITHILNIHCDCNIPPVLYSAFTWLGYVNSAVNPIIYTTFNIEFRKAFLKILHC
Outline: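 cAMP accumulation in DRD2-HEK293 cells measured by HTRF after 1 h detection; compounds added 10 min before NKH477 (200nM […]) forskolin-analogue stimulation, 30 min at room temperature, with Ro20-1724 present at 0.1 mM final.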

[18] = p53 small molecule agonists, cell-based qHTS assay (AID 1963582; active means well fitted activation curve with a large enough effect in the signal ratio in the repeat runs, not every such curve was filed as active; the % refers to the signal ratio)
Outline: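 Cells carrying a p53-responsive bla reporter are treated with test compounds for 16 h at 37 C; beta-lactamase activity is then detected with LiveBLAzer B/G FRET substrate after 2 h at room temperature.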

[19] = target: D(2) dopamine receptor (Homo sapiens) (UniProt P14416); assay: Dopamine D2 receptor (DRD2) small molecule antagonists, cell-based qHTS assay (AID 1963595; active means well fitted inhibition curve with a large enough effect in the signal ratio in the repeat runs, with a control signal flat; the % refers to the signal ratio; further: potency means the concentration at half of the fitted maximal effect)
Outline: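 HEK293 cells stably expressing DRD2 were preincubated with 0.1 mM Ro20-1724, then with compound for 10 min at room temperature. Cells were stimulated with 200 nM NKH477 plus 12 nM quinpirole for 30 min, and cAMP was read by HTRF.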

[20] = p53 small molecule agonists, cell-based qHTS assay with rat liver microsomes (AID 1963578)
Outline: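 Metabolic activation is supplied by rat liver microsomes with NADPH (each 0.5 mg/mL final). p53RE-bla cells incubate with compound 16 h at 37 C; reporter activity is measured by LiveBLAzer fluorescence.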

Measured: Potency

CC(=O)/C=C/c1ccccc1
60 µM (active) and inactive: [2]
not listed: [18] | [19] | [20]
inactive: all other assays above

COP(N)(=O)SC (configuration not stated)
not listed: [20]
inactive: all other assays above

CC1(C)C(C=C(Cl)Cl)C1C(=O)OC(C#N)c1cccc(Oc2ccccc2)c1 (configuration not stated)
not listed: [6]
inactive: all other assays above

O=S1OCC2C(CO1)C1(Cl)C(Cl)=C(Cl)C2(Cl)C1(Cl)Cl (configuration not stated)
37.5 µM (active) and inactive: [11]
43.7 µM (active) and inactive: [10]
active: [1] 48.6 µM and 61.1 µM
not listed: [6] | [13] | [14] | [15] | [16] | [19]
inactive: all other assays above

CCOC(=O)CC(SP(=O)(OC)OC)C(=O)OCC (configuration not stated)
inactive and 61.1 µM (active): [2]
not listed: [16] | [20]
inactive: all other assays above

C[C@]12CC[C@H]3[C@@H](CCC4=CC(=O)CC[C@@H]43)[C@@H]1CC[C@@H]2O
not listed: [6] | [9] | [10] | [11] | [12] | [13] | [15]
inactive: all other assays above

C=C(Cl)CCl
not listed: [6] | [14] | [15]
inactive: all other assays above

COP(=S)(OC)Oc1cc(Cl)c(Cl)cc1Cl
active: [2] 68.1 µM
not listed: [15] | [16] | [17] | [20]
inactive: all other assays above

O=C1C(Cl)=C(Cl)C(=O)c2ccccc21
active: [1] 24.4 µM and 48.6 µM | [2] 5.46 µM and 8.63 µM | [3] 34.8 µM | [6] 14.5 µM | [9] 26.6 µM | [10] 6.94 µM | [19] 21.7 µM
inactive: [4] | [5] | [20] | [8] | [18] | [11] | [12]

— PubChem BioAssay (Tox21)
